Data published in PubChem BioAssay AID1159580 (chemical genetic matrix, 2015).
Out of some 5,500 compounds screened, about 2,000 (36%) were called active. Another 18% or so got no clear call; they are omitted. Cut-off read from the data, not from the text of the source: active = normalized growth mostly below about 0.91 (no sharp cut-off); inconclusive = no clear call, values can overlap the other calls; inactive = mostly above about 0.92. The list shows a part of the results.

Assay: chemical genetic growth profiling, strain panel (AID 1159580);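 note: tested at 20 µM; growth read once vehicle control cultures reached saturation at 30 °C; 1 = growth at the plate median or of vehicle wells; lower values mean less growth of the strain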
Conditions: S. cerevisiae deletion strains, growth OD

Measured: normalized growth

N[C@H](CCCCCP(=O)(O)O)C(=O)O
inactive: locus YAL013W, strain DEP1, active compounds read low 0.989 | locus YAL040C, strain CLN3, active compounds read low 1.06 | locus YCL061C, strain MRC1 (second series), active compounds read low 1.01 | locus YER002W, strain NOP16, active compounds read low 1 | locus YGR078C, strain PAC10, active compounds read low 1 | locus YJR075W, strain HOC1, active compounds read low 1.01 | locus YMR263W, strain SAP30, active compounds read low 1.01 | locus YNL128W, strain TEP1, active compounds read low 0.987 | locus YNL153C, strain GIM3, active compounds read low 1.02 | locus YNL175C, strain NOP13, active compounds read low 0.994 | locus YNL197C, strain WHI3, active compounds read low 0.968 | locus YNL224C, strain SQS1, active compounds read low 1 | locus YOR083W, strain WHI5 (second series), active compounds read low 0.964 | locus YPL055C, strain LGE1, active compounds read low 0.997 | locus YPL241C, strain CIN2, active compounds read low 1
